Values joined by “and” are separate entries in the source; they are usually repeats but may differ in a detail not shown here. Equal entries are not always repeated. Inconclusive results are not listed. The call rests on the fitted dose curve; in most records, active means well fitted curve in either direction with a large enough effect (not every such curve was filed as active); inconclusive means small, poorly fitted or top-dose-only effect, or another doubt; inactive means flat fitted curve, though single readings scatter.
Test: AP1 Signaling Pathway (AID 357);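 further: ME-180 reporter cells stimulated with EGF at its EC50 level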
Details: ME-180 AP-1-bla reporter, EGF-induced, beta-lactamase ratio, 5 h; at 7.69 µM (top of the series) unless noted
From the text: NCGC Assay Overview: Activator protein-1 (AP-1), a transcription factor, plays an important role in tumor genesis by regulating genes involved in cell proliferation, differentiation, apoptosis, and angiogenesis. AP-1 activity is induced by a complex network of signaling pathways that involves extracellular signals, such as growth factors. The AP-1 protein complex formed from c-Fos and c-Jun binding to the AP-1 response element results in transcriptional activation of genes containing such elements within their promoter. Low molecular weight molecules have been discovered and developed to modulate various components of these signaling pathways, for example, MAP kinase inhibitors. However, many points of pathway modulation remain untested due to the lack of chemical probes making this signaling locus of general interest. Using a beta-lactamase reporter-gene under control of the AP-1 response element, a cell-based assay [CellSensor(TM) AP-1-bla ME-180 developed by Invitrogen Corp.] was used to measure EGF-induced signaling. Library compounds were measured for their ability to modulate positively or negatively the action of EC50 EGF on reporter gene activity. Compounds were screened in a titration series in 1536-well format. Positive and negative modulators were identified based on the AC50 values derived from the screening data.
NCGC Assay Protocol Summary: 2500 cells/5uL in Opti-MEM medium containing 0.5% dialyzed FBS, 0.1 mM NEAA, 1 mM sodium pyruvate and 10 mM HEPES was dispensed into 1536-well plates and cells were cultured at 37 degrees Celsius overnight. […] After centrifugation at 1000 rpm for 2 seconds the plates were incubated at 37 degrees Celsius for 5 hours. 1 uL of CCF4-dye mixture was added to each well. After incubated at room temperature for 2.5 hours the plates were measured on an EnVision plate reader at Excitation 405nm, Emission1=460nm and Emission 2=530nm. The %Activity was determined from the ratio of 460nm/530nm.
On the % scale 0 is the no-effect control and ±100 the full control effect.

Activity change, negative = inhibition, inactive:
Cn1cccc1C(=O)N1CCC[C@@]2(CCN(c3ncccn3)C2)C1 -1.25%
O=S(=O)(c1ccccc1)N1CCC2(CCN(c3ccncc3)CC2)CC1 2.08%
O=S(=O)(c1ccccc1)N1CCC[C@@]2(CCN(c3ncccn3)C2)C1 -0.184%
O=c1c(-c2cccs2)nc2cnc(Nc3ccccc3)nc2n1C[C@H]1CCCO1 -12.9%
Cn1cc(-c2nc3cnc(OCc4ccccc4)nc3n(CCC#N)c2=O)c2ccccc21 3.51%
O=C(c1cnccn1)N1CCC2(CC1)CN(c1cccc(-c3ccccc3)c1)C2 -8.05%
CN(C)C(=O)c1ccc(-c2cncnc2-n2ccnc2)cc1 -3.64%
COc1ccc(CNc2ccnc(-c3ccccc3CN(C)C)n2)c(OC)c1 5.22%
CCNc1ncc2ncc(=O)n(C)c2n1 3.09%
CCNc1ncc2nc(-c3ccccc3)c(=O)n(-c3ccc(OC)cc3)c2n1 27.6%
COc1ccc(C(=O)N2CCC3(CCCN(C(=O)NC(C)C)C3)CC2)cc1 -3.27%
COC(=O)N1CCC2(CCCN(C(c3ccccc3)c3ccccc3)C2)CC1 11.9%
COc1c(O)cc2c(c1O)[C@@H]1O[C@@H](CO)[C@@H](O)[C@@H](O)[C@@H]1OC2=O 9.85% [at 17.2 µM]
c1cncc(CNc2ncncc2-c2ccoc2)c1 2.19%
COc1ccc(-c2nc3cnc(N4CCOCC4)nc3n(Cc3cccs3)c2=O)cc1 12.3%
O=C(c1ccco1)N1CCC[C@@]2(CCN(C(c3ccccc3)c3ccccc3)C2)C1 -9.33%
COc1cccc(Nc2ncc3nc(-c4ccccc4)c(=O)n(C)c3n2)c1 -7.32%
COc1ccc(-c2nc3cnc(N4CCN(C)CC4)nc3n(CCC#N)c2=O)cc1 23.4%
O=C(O)/C=C\c1ccc(Cn2ccnc2)cc1 -4.02% [at 17.2 µM]
COCCn1c(=O)c(-c2cc(F)cc(F)c2)nc2cncnc21 -5.19%
Cc1noc(C)c1-c1ccc2ncnc(NCc3ccccc3)c2c1 21.4%
COc1ccccc1-c1nc(NCCNC(C)=O)c2ccccc2n1 -11.3%
N#Cc1cccc(NC(=O)N2CCCC3(CCN(C(=O)c4ccco4)CC3)C2)c1 -14.7%
COc1ncc2nc(-c3cccs3)c(=O)n(Cc3cccs3)c2n1 5.34%
COc1ccc(-n2c(=O)c(-c3cc(F)cc(F)c3)nc3cncnc32)cc1 -5%
Cn1c(=O)c(-c2ccc(F)cc2)nc2cnc(Oc3ccccc3)nc21 14.3%
COc1ccc(Oc2ncc3ncc(=O)n(Cc4ccc(F)cc4)c3n2)cc1 -18.4%
CC(=O)NCCNc1nc(-c2cccc(NS(C)(=O)=O)c2)nc2ccccc12 -17.6%
Cc1nc2cnc(N3CCNCC3)nc2n(CCC#N)c1=O -1.38%
O=C(Oc1ccccc1)N1CCC[C@@]2(CCN(c3ccccn3)C2)C1 7.28%
N#Cc1cccc(-c2cncnc2NCCc2cnc[nH]2)c1 -12%
c1ccc2c(Nc3ccncc3)nc(-c3ccoc3)nc2c1 -7.11%
CN(C)Cc1ccccc1-c1nccc(NC2CC2)n1 -4.26%
CN(C)c1ncc2nc(CCc3ccccc3)c(=O)n(C3CC3)c2n1 1.45%
COc1ccc(Oc2ncc3ncc(=O)n(C4CC4)c3n2)cc1 -1.59%
O=C(c1ccco1)N1CCC2(CCCN(c3ccccn3)C2)CC1 -0.937%
COc1ccc2[nH]cc(CCNc3ccnc(-c4ccccc4C)n3)c2c1 -8.02%
Cc1nc2cnc(Oc3cccc(Cl)c3)nc2n(CCc2ccccc2)c1=O 2.12%

Same assay, conditions: ME-180 AP-1-bla reporter, EGF-induced, beta-lactamase ratio, 5 h; at 17.2 µM (top of the series)

Activity change, negative = inhibition, inactive:
CN(C)CC[C@H](c1ccc(Br)cc1)c1ccccn1 0.671%

Same assay, conditions: ME-180 (cervical carcinoma) AP-1-bla reporter, EGF-induced, beta-lactamase ratio, 5 h; at 38 µM (top of the series)

Activity change, negative = inhibition, inactive:
CN(C)CC[C@H](c1ccc(Br)cc1)c1ccccn1 15.7% and 25.3%
